How the values were obtained:
Test in all cases: PBM binding z-score (relative to random genomic background probes); higher = stronger binding; sequences stand for … in GC…GCGATTGACAGCGTAGAATGAAGG
[1] = tested on: RARb homodimer (NR concentration 270 nM)
How it was run: (§1)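 The probes on custom Agilent 4×180K protein-binding microarrays were double-stranded, with 34-nt variable regions bearing direct-repeat seeds, single-nucleotide variants, half-site ablations and random human genomic background sequences. Incubation lasted 1 h with ligand-free nuclear receptor dimers in PBS pH 7.4, 2% milk, 0.02% Triton X-100, 1 mM DTT, 0.2 mg/mL BSA and 0.4 mg/ml salmon testes DNA. Antibodies against each partner (one per run) detected bound dimers, and fluorescence scans were regression-normalized. Binding z-scores take the random background probes as reference.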

[2] = tested on: RARg:RXRa (NR concentration 270 nM, RXRa partner concentration 90 nM)
How it was run: as §1

[3] = tested on: RARg homodimer (NR concentration 270 nM)
How it was run: as §1

[4] = tested on: RXRa DBDmut IVT, anti-RXR (DBD mutation: RXRa K156A/R161A, NR concentration 90 nM)
How it was run: as §1

[5] = tested on: RXRa homodimer (NR concentration 180 nM)
How it was run: as §1

[6] = tested on: THRa:RXRa (NR concentration 90 nM, RXRa partner concentration 90 nM)
How it was run: as §1

[7] = tested on: THRa homodimer (NR concentration 90 nM)
How it was run: as §1

[8] = tested on: VDR homodimer (NR concentration 270 nM)
How it was run: as §1

Row | Sequence | PBM binding z-score [1] | PBM binding z-score [2] | PBM binding z-score [3] | PBM binding z-score [4] | PBM binding z-score [5] | PBM binding z-score [6] | PBM binding z-score [7] | PBM binding z-score [8]
1 | ACTATTAGTTGAGACGAGGGCAACAGATAGGTTG | 1.17 | 0.793 | 0.969 | 0.472 | 0.663 | 2.42 | 0.255 | 1.15
2 | CGAACTAGCTCATCCAGGACAGTGAATACATTGA | 0.118 | -0.191 | 0.156 | 0.64 | 0.0877 | 1 | 0.936 | 0.271
3 | GCGACTGGTGCAAAGCAGGTTACCATAAGGTTGG | 0.217 | -0.209 | -0.317 | -0.409 | 0.0236 | 1.93 | -0.397 | -0.448
4 | CGTCAAAGTTCAACTAAGGTACCGTAAAGCACGC | 4.34 | 5.81 | 6.61 | 4.77 | 5.35 | 4.81 | 0.671 | 4.06
5 | TCTTGTAGATCACGCAGGTTAAGAAAGCCTGAGT | 0.254 | 0.174 | 0.0532 | 0.693 | 0.723 | 0.601 | -0.33 | -0.258
6 | ACTTTTAGTTGAGACGAGGGCAACCGATAGGTTG | 1.35 | 0.942 | 1.03 | 0.926 | 0.7 | 2.53 | 0.433 | 1.02
7 | CAAACTAGGTCAAGAGGTCAGAGTCCGCTTCCCG | 5.42 | 7.29 | 7.22 | 2.53 | 6.9 | 3.88 | 2.15 | 3.34
8 | TTACCAAGGTGAAAGGCCGTTGATGCACGCCTTG | 1.1 | 0.963 | 0.384 | -0.3 | 1.3 | 1.45 | 0.31 | -0.0991
9 | GATACAGGGACAGCTAGAGGCCAGAGTATGGAAA | 0.97 | 0.522 | 1.01 | -0.496 | 0.185 | 0.508 | 0.191 | -0.0729
10 | CGTCCAAGGTCATCAGGTCAGTGAAAGCGACGTG | 5.08 | 6.56 | 6.99 | 4.23 | 6.63 | 4.34 | 3.86 | 3.8
11 | ATCTCTAGGTAAGACTCAGTTGAGTGAAGAACGC | -0.154 | 0.15 | 0.0573 | 0.17 | -0.0983 | 0.492 | 0.309 | 0.119
12 | CGAACGAGGGCAGGAGTTGATAGCAAATGCCGAT | 0.754 | 0.906 | 1.13 | 0.67 | 0.365 | 0.403 | -0.595 | 0.281
13 | TCTAGCAGGCCAGCGGGTCACTCAAGAGGTACGG | 2.01 | 2.14 | 1.56 | 0.000361 | 1.77 | 1.42 | -0.34 | -0.133
14 | CCTACTGGGCCATCATGTCATTGATATCAACGTT | 0.671 | 0.216 | 0.415 | -0.152 | -0.104 | 0.045 | 0.122 | -0.253
15 | CAAACTAGGTCGCAGAGGTCAAAGTCCGTGCGTA | 4.96 | 6.18 | 5.62 | 2.9 | 6.96 | 4.19 | 1.67 | 5.86
16 | ATCTCTAGATAAAGATAGTTCAGTGAATGCAAAT | 0.48 | 0.16 | 0.499 | -0.299 | 0.282 | 0.263 | -0.124 | 0.668
17 | CGGACTGGGGCAGAAAGGTTACCATACCATCCGG | 2.51 | 1.79 | 1.69 | -0.693 | 1.85 | 1.29 | -0.00516 | 0.148
18 | CAGACTGGGGCAGAAAGGTTACCATACCATCCGG | 2.4 | 2.09 | 1.85 | -0.43 | 1.98 | 1.29 | -0.421 | 0.0589
19 | ATACCTAGGTGATCGTGAGGTCGTTGATACTAAC | 1.49 | 1.58 | 0.568 | 0.641 | 1.51 | 3.15 | 2.51 | 3.13
20 | CAACCAAGGTGAACAAGGTCGTTGATTACTATTC | 2.25 | 1.9 | 1.64 | 1.49 | 2.07 | 3.44 | 2.06 | 2.59
21 | TCGAGTAGGTTAGGGGCATTTAGAATGGCGTCGA | 0.875 | 0.265 | 0.0778 | 0.475 | 0.534 | 0.793 | 0.327 | 0.777
22 | GCTAGCAGGCCTTTTGGGTCACTCAATGACGGGC | 1.39 | 0.621 | 0.516 | -0.579 | 0.552 | 2.11 | 0.611 | -0.536
23 | CAATCTAGGTCAAGGTCAAAGTCGGTTTGTGCCA | 5.05 | 5.89 | 6.37 | 3.25 | 5.61 | 4.65 | 4.37 | 4.3
24 | CGTCCAAGGTCATAGGAGGTCAGTGACGACAGAT | 5.23 | 6.83 | 7.27 | 4.28 | 7.54 | 5.3 | 3.25 | 4.76
25 | TCTCGGAGGAGACGAAGGTCAGAGCTTTCCAGAG | 2.74 | 1.88 | 1.77 | -0.234 | 1.63 | 1.11 | -0.507 | -0.413
26 | TGGATGAGGTTATAAGATCAGGGAACGTTGCAAA | 0.465 | 1.53 | 1.24 | 0.341 | 1.97 | 1.91 | 0.397 | 0.65
